From PubChem BioAssay AID504329 (Southern Research Specialized Biocontainment Screening …, 2011) come the findings set out here.

One may read the inhibition as the drop in the measured response relative to a control, in per cent.

SMILES strings stand for the structures. In all, about 340,000 compounds went through this assay and about 1,000 (0.29%) were called active. Only a sample is shown. Measured potencies and affinities stand elsewhere. Values without a mark were called inactive. Cut-off read from the data, not from the text of the source: inconclusive = inhibition above about 27% without an active follow-up result; inactive = below that.

This experiment can be described thus: H1N1 influenza NS1A inhibitors, functional cell based assay (AID 504329). The note with it: percent inhibition, at 12.5 µM, hits give high values.
Turning to `COc1ccc(-c2ccc(/C=C3\C(=O)N(c4ccccc4)N=C3c3ccccc3)o2)c([N+](=O)[O-])c1`, the inhibition was 10.3%. The result for `O=C1ON=C(c2ccccc2)/C1=C/c1ccc(-c2ccccc2[N+](=O)[O-])o1` reads -1.51%; that for `CC(C)Cc1nnc(NC(=O)CCC(=O)NCc2ccccc2Cl)s1`, -2.08%. The result for `CC(=O)Nc1ccc2nc(NC(=O)COc3ccccc3Cl)sc2c1` reads -0.9%. For `CC(C)Oc1cccc(C(=O)Nc2ccc(N3CCN(C)CC3)cc2)c1`, the inhibition is -2.02%. Take `C=CC(=O)Nc1cccc(Oc2ccnc3[nH]ccc23)c1`: the inhibition is 19.9%. Regarding `CN1CCN(c2ccc(NC(=O)Oc3ccccc3)cc2)CC1`, the inhibition was 17.8%. Turning to `COc1ccc(C(=O)Nc2ccc(N3CCN(C)CC3)cc2)cc1`, the inhibition is 1.09%. Consider `Cc1ccc(S(=O)(=O)N2CCN(C(=O)COC(=O)/C=C/c3ccccc3[N+](=O)[O-])CC2)c(C)c1`, for which the inhibition was 0.45%. For the compound `CC(NCC(=O)Nc1ccccc1C(=O)NC1CC1)c1cccs1` (centres undefined), the inhibition was -16.2%. Regarding `CCOC(=O)c1c(NC(=O)c2ccccc2)sc2c1CCc1ccccc1-2`, the inhibition is -10.9%.

As to `COc1ccc2noc3c2c1C(=O)c1ccccc1-3`, the inhibition was 7.47%. The result for `COc1ccc(OC)c2c1C(=O)C(Cl)=C(Cl)C2=O` reads 24.7%. The result for `COCCN1C(=O)N[C@@H](c2ccccc2)[C@H](C(=O)OC)[C@H]1C` reads -12.7%; that for `CC1(C)Oc2ccc3ccc(=O)oc3c2C(/C=N/O)=C1Cl`, -10.3%.

`CC1(C)Oc2ccc3ccc(=O)oc3c2/C(=C/NNC(N)=O)C1=O`: the inhibition was -7.94%.

As for `Cc1ccc(NC(=O)NNC(=O)CN2C(=O)COc3ccccc32)cc1`, the inhibition was -2.65%. On to `Cc1cccc(OC(=O)c2cccnc2)c1C`, for which the inhibition is -8.58%. On to `CC(C)c1nnc(NC(=O)C2CCCN(C(=O)Nc3ccc(F)cc3)C2)s1` (centres undefined), for which the inhibition was -2.41%. Turning to `CCOC(=O)C1CCN(C(=O)C2CCC(=O)N(Cc3cccc(C(F)(F)F)c3)C2)CC1` (centres undefined), the inhibition was 11.5%. The result for `CC(=O)NCCn1c(C)cc2ccccc21` reads -2.59%; that for `Cc1cc2ccccc2n1CCNC(=O)C(C)C`, 4.98%; that for `O=C(OCc1ccccc1F)c1cc([N+](=O)[O-])ccc1N1CCOCC1`, 12.7%.

With `CCCC(=O)NC(c1cccs1)c1cc(Cl)c2cccnc2c1O` (centres undefined), the inhibition is -9.38%.

Regarding `CC(C)C(=O)NC(c1ccccc1)c1cc([N+](=O)[O-])c2cccnc2c1O` (centres undefined), the inhibition was 3.43%. Take `CCCC(=O)NC(c1ccco1)c1cc([N+](=O)[O-])c2cccnc2c1O` (centres undefined): the inhibition was 4.57%. For `CCC(=O)NC(c1ccc(C)cc1)c1cc([N+](=O)[O-])c2cccnc2c1O` (centres undefined), the inhibition is 27.3%. The result for `CC(C)C(=O)NC(c1cccs1)c1cc([N+](=O)[O-])c2cccnc2c1O` (centres undefined) reads 7.53%; that for `CC(=O)NC(c1ccc(C)cc1)c1cc([N+](=O)[O-])c2cccnc2c1O` (centres undefined), 22%. For `Cc1ccc(NC(=O)c2cc(-c3ccccc3)n[nH]2)cc1`, the inhibition is -9.32%.

Regarding `COc1ccc(NC(=O)CSc2nnc(C(C)C)n2N)cc1`, the inhibition was 2.67%. As for `O=C(Cn1c2c(c(=O)n3ncnc13)CCC2)N/N=C/c1ccc(Cl)cc1`, the inhibition was -0.52%.

For the compound `CCn1ncc(Br)c1C(=O)Nc1nccs1`, the inhibition is 8%. The result for `COC(=O)/C=C/c1ccc(OC(=O)c2ccncc2)cc1` reads -0.93%; that for `CC(=O)C1=C(c2ccccc2)OC(N)=C(C#N)C1c1ccccc1C` (centres undefined), 7.47%; that for `Cn1c(CC(=O)Nc2ccccc2F)nnc1SCC(=O)NC1CCCC1`, 4.61%. Regarding `O=[N+]([O-])c1ccc2c(c1)C(=Nc1ccccc1)c1ccccc1-2`, the inhibition was 19.1%.

Take `Cc1cccc(N=C2NC(=O)c3cc([N+](=O)[O-])ccc32)c1`: the inhibition is -0.91%. The result for `COc1ccc(CCNCc2ccccc2)cc1` reads -9.83%; that for `COc1ccc(CCNCc2ccccc2F)cc1`, -20.5%; that for `COc1ccc(C(=O)NCCC2=CCCCC2)cc1`, -1.2%.

In the case of `COc1ccc(CC(=O)NCCC2=CCCCC2)cc1`, the inhibition is 10.7%. Take `CCN1C[C@@H]2[C@@H]3C(=O)N(Cc4ccccc4)C(=O)[C@@H]3[C@](CC)(C(=O)OC)N2C1=NC1CCCCC1`: the inhibition was -28.6%.

`Cc1ccc(NC(=O)C2CCN(S(=O)(=O)c3ccc4c(c3)C(C)(C)C(=O)N4C)CC2)c(C)c1`: the inhibition is 8.27%.

`CCCn1c(N)c(N(CCOC)C(=O)COC(=O)CSc2cc(C)c3ccccc3n2)c(=O)[nH]c1=O`: the inhibition is -17.1%. Consider `CN1C(=O)/C(=C\c2ccccc2OCc2ccccc2)SC1=S`, for which the inhibition is 10.4%. For the compound `Cc1cc(/C=C2\SC(=S)N(C)C2=O)c(C)n1-c1ccccc1O`, the inhibition was 6.77%. For `Cc1cc(/C=C2\SC(=S)N(C)C2=O)c(C)n1-c1cccc(O)c1`, the inhibition is -1.47%. `COc1ccc(O)c(/C=C2/SC(=S)N(Cc3ccccc3)C2=O)c1`: the inhibition was 8.37%. The result for `CC(=O)c1c(C)[nH]c(C(=O)NC2=NCCS2)c1C` reads 7.87%. The result for `O=C(CN1C(=O)NC2(CCCCC2)C1=O)Nc1cc(C(F)(F)F)ccc1N1CCOCC1` reads -9.76%; that for `COc1ccccc1Oc1c(C)oc2c(CN(C)C)c(O)ccc2c1=O`, 12.9%; that for `COc1ccc(N/N=C(\C#N)C(=N)N2CCOCC2)cc1`, 0.407%. The result for `Cc1[nH]c(=O)[nH]c(=O)c1CSCC(=O)OCC(=O)Nc1ccccn1` reads -14.1%; that for `O=C(CCCC(=O)OCC(=O)NC1CCCC1)Nc1ccccn1`, -6.66%. Take `CCCCSCc1[nH]c(=O)[nH]c1C(=O)CCCCC(=O)OCC`: the inhibition is 1.07%. Turning to `CCOC(=O)CCCCC(=O)c1[nH]c(=O)[nH]c1CSCCO`, the inhibition was 12.6%. The result for `O=C(CP(=O)(O)CC(=O)c1ccccc1)c1ccccc1` reads 5.59%; that for `O=C1c2cccnc2C(=O)N1CNc1ccc(Cl)cc1`, 3.28%. The result for `COc1cccc(C(=O)NCCS(=O)(=O)NCc2cccnc2)c1` reads -2.08%. The result for `CC(C)CCNC(=O)C(CC(C)C)N(Cc1ccc2c(c1)OCO2)C(=O)c1snc(C(N)=O)c1N` (centres undefined) reads 6.77%; that for `C=CCC1(C#N)C(SC)=NC2=C(C(=O)CC(C)(C)C2)C1c1ccc(Br)cc1` (centres undefined), -5.14%. In the case of `O=C(CN1C(=O)COc2ccccc21)Nc1ccc2c(c1)OCCO2`, the inhibition was 0.43%. The result for `O=C(CN1C(=O)COc2ccccc21)Nc1ccccc1F` reads 2.27%; that for `CCOC(=O)c1sc(NC(=O)CNCc2cccnc2)c(C(=O)OCC)c1C`, -2.69%. The result for `CCOC(=O)c1c(NC(=O)COC(=O)c2ccccn2)sc(C(=O)N(C)C)c1C` reads -8.42%; that for `COCCN(C(=O)c1csnn1)C(C(=O)NC1CCCCC1)c1ccccc1F` (centres undefined), -4.23%. The result for `CCCSc1ccc([C@H]2N[C@@](C)(C(=O)OC)[C@H]3C(=O)N(C)C(=O)[C@@H]23)cc1` reads 6.02%; that for `COC(=O)c1cc2cc(NS(=O)(=O)c3ccc(C)cc3)ccc2s1`, -3.1%.

`O=C(N=Nc1c(O)[nH]c2ccccc12)c1ccc(CN2CCOCC2)cc1`: the inhibition was 7.41%. For `NC(=S)N=Nc1c(O)[nH]c2ccccc12`, the inhibition is 14.1%. Turning to `N=C(N)N=Nc1c(O)[nH]c2ccc(Br)cc12`, the inhibition was -0.68%. Consider `Oc1[nH]c2ccc(Br)cc2c1N=NC(=S)Nc1ccc(F)cc1`, for which the inhibition is -7.69%. As for `Cc1ccc(N(CC(=O)NC2CCCCC2)C(=O)CNC(=O)c2ccco2)cc1C`, the inhibition is 7.87%. The result for `CC(C)c1ccc(C(=O)OCC(=O)NC2CCCC2)cc1` reads 1.66%. The result for `CCOc1ccc(N2CC(O)(c3cccs3)[N+]3=C2CCCC3)cc1` (centres undefined) reads 2.37%. The result for `COc1ccccc1C(=O)NC(CCSC)C(=O)NCc1ccncc1` (centres undefined) reads -4.75%; that for `CCc1cc2c(=O)oc(-c3ccc(F)cc3)nc2s1`, -6.8%. In the case of `COC(=O)C1CC2=C(CCC2=O)N(c2ccccc2)C1=O` (centres undefined), the inhibition was -7.88%.

With `Cc1ccc(S(=O)(=O)N(C)C)cc1NC(=O)COC(=O)/C(=C/c1ccc(F)cc1)c1cccs1`, the inhibition was -0.58%. Consider `O=C1Nc2ccccc2C1=O`, for which the inhibition was 0.1%. The result for `O=C1/C(=C/c2ccccc2)Nc2ccccc21` reads 14.7%. Turning to `O=C(COC(=O)CN1C(=O)COc2ccccc21)NCc1ccc(F)cc1`, the inhibition is -6.84%. The result for `COc1ccc(CN(C)CC(=O)Nc2sc3c(c2C#N)CCC3)c(OC)c1` reads -1.01%; that for `CCc1ccc(NSc2ccccc2[N+](=O)[O-])cc1`, 28.4%; that for `O=[N+]([O-])c1nn(-c2ccccc2)[n+]([O-])c1N1CCN(c2ccccc2F)CC1`, 2.62%. For `CC(=O)c1ccc(NC(=S)Nc2ccc(Br)c(Cl)c2)cc1`, the inhibition was -4.9%. Turning to `CC(=O)N(C)c1ccc(N=C2C(=O)Nc3ccccc32)cc1`, the inhibition was 3.21%. The result for `Cc1ccc(N=C2C(=O)Nc3ccccc32)cc1` reads -4.95%; that for `C=CCn1c(SCC(=O)N(C)C)nc2cc(C(=O)O)ccc2c1=O`, -7.19%; that for `C=CCn1c(Sc2ccccc2)nc2c1c(=O)[nH]c(=O)n2C`, -6.06%. The result for `COc1ccc([C@H]2CC(=O)C=C(c3ccc(O)cc3)C2)cc1OC` reads -4.89%. The result for `CN(C)c1ccc(C(=O)NN2C(=O)c3ccccc3C2=O)cc1` reads -1.57%.

As for `CN(C)c1ccc(/C=N/N2C(=O)c3ccccc3C2=O)cc1`, the inhibition is -9.49%.
